Each structure is given as a SMILES string. Records with an inconclusive call do not appear. The source made the active and inactive calls. Rule for the calls, unless noted: active = hit-call score of the fitted dose curve at least 0.9, where 1 is the maximum; inconclusive = response in the unintended direction; inactive = score below 0.9.

Assay [1] has as its system SERPINA7 (gene 6906). As to the kind of experiment: CCTE_GLTED_hTBG: CCTE's human Thyroxine-binding Globulin (TBG) Inhibition Assay, Great Lakes Toxicology and Ecology Division (GLTED) Lab (AID 2284343).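 Note: active chemicals lower fluorescence versus DMSO baseline by displacing probe.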 In a few lines:
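hTBG + test chem, 2 h; ANSA probe displacement; fluorescence readout ex380/em475; DMSO = neg ctrl/baseline; cell-free.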

Assay [2] is described as follows: CCTE_Mundy_HCI_iCellGluta_NOG_NeuronCount: CCTE's Neurite Outgrowth Assay in iCellGluta cells for Neuron Count, Mundy Lab (AID 2284340).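 Note: cells fixed about 48 h after compound addition.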 In a few lines: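 Neuron count read by automated high-content imaging of Hoechst 33342 and betaIII-tubulin/Alexa Fluor-488 labelling in human iPSC glutamatergic neurons. Activity fitted relative to DMSO.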
Assay [3] in a line: CCTE_Mundy_HCI_iCellGluta_NOG_NeuriteCount: CCTE's Neurite Outgrowth Assay in iCellGluta cells for Neurite Count, Mundy Lab (AID 2284342).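 Note: chemical exposure about 48 hours starting 2 hours after plating.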
For assay [4], the system named is TTR (gene 7276). The assay can be described thus: CCTE_GLTED_hTTR_0.125uM: CCTE's human Transthyretin (hTTR) Inhibition Assay, with 0.125uM TTR, Great Lakes Toxicology and Ecology Division (GLTED) Lab (AID 2284431; active = hit-call score of the fitted dose curve at least 0.9, where 1 is the maximum; inactive = score below 0.9;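 note: hits lower the fluorescence signal relative to DMSO baseline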). Summed up: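 TTR 0.125uM + test chemical, 2 h; ANSA probe displacement; ex 380/em 475 fluorescence; signal loss vs DMSO control.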

For orientation: AC50 means the concentration at which the activity in the assay is half-maximal. As to `O=C(O)c1cc(Oc2ccc(C(F)(F)F)cc2Cl)ccc1[N+](=O)[O-]`, the AC50 in assay [1] is 4.45 µM (active).

Regarding `CON=C(C(=O)OC)c1ccccc1CON=C(C)c1cccc(C(F)(F)F)c1`, the AC50 in assay [2] was 50 µM (active); in assay [3] it was 24.6 µM (active).

As to `CCCCN(CC)c1c([N+](=O)[O-])cc(C(F)(F)F)cc1[N+](=O)[O-]`, in assay [1], the AC50 is 2.78 µM (active).

As for `CC(=NC#N)N(C)Cc1ccc(Cl)nc1`, the outcome in assay [2] and in assay [3] was inactive.

Consider `Cc1ccn2nc(S(=O)(=O)Nc3c(F)cccc3F)nc2n1`, for which the result in assay [1] was inactive.

`CCOP(=O)(OCC)Oc1cc(C)nc(C(C)C)n1`: the result in assay [2] and in assay [3] was inactive.

As for `Nc1c(Cl)cc([N+](=O)[O-])cc1Cl`, the AC50 in assay [4] is 0.176 µM (active).

In the case of `CCOP(=S)(OCC)OC(Cl)C(Cl)(Cl)Cl` (stereo not drawn), the compound was called inactive in assay [2] and in assay [3]. Further, the AC50 in assay [4] was 33.2 µM (active).

The values are drawn from PubChem BioAssay (EPA / NIEHS).
